PPARg SRC2 recr = agonists of SRC-2 recruitment by human PPARgamma; P37231; PPARgamma LBD-SRC-2 recruitment, biochemical; activation, % at 8 µM; 200,000 tested, 0.34% active;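 also: 0% = vehicle and 100% = reference agonist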
Target sequence (P37231 whole entry, looked up, the tested form may be a part): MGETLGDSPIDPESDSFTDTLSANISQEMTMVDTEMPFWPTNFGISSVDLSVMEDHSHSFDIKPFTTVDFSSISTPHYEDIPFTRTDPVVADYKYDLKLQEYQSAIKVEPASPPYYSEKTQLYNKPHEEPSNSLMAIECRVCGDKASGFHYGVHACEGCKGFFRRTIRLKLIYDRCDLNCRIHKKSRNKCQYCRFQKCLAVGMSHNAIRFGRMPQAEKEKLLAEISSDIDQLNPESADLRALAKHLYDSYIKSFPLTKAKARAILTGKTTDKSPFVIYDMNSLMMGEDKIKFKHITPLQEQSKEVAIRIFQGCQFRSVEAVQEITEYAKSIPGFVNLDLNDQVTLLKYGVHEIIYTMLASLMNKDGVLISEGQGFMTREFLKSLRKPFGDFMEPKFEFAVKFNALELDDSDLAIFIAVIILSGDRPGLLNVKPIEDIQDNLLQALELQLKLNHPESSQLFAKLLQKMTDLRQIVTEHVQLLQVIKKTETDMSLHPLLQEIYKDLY
TR-FRET SRC-2 ct = counter-screen for PPARgamma SRC-2 recruitment agonists: TR-FRET artefact. hits give high values. AID 1049. 200,000 tested, 0.4% active. TR-FRET ratio at 8 µM; in the data active = TR-FRET ratio above about 2000
SRC3 TRFRET art = TR-FRET artefact, counter-screen to PPARgamma/SRC-3 agonist assay. TR-FRET ratio at 8 µM. 99,000 tested, 0.39% active. PPARgamma/SRC-3 format; hits give high values. AID 1048; in the data active = TR-FRET ratio above about 2000
PPARg SRC1 recr = promotes SRC-1 coactivator recruitment by human PPARgamma; activation, % at 8 µM; PPARgamma-SRC-1 coactivator recruitment biochemical assay; 200,000 tested, 0.41% active; P37231; in the data active = activation above about 19%;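 also: 0% = DMSO and 100% = reference agonist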
PPARg SRC-3 ag = PPARgamma-driven SRC-3 recruitment agonism; P37231; biochemical PPARgamma/SRC-3 coactivator recruitment assay; activation, % at 8 µM; 200,000 tested, 0.26% active; AID 731; in the data active = activation above about 23%;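 also: 0% = DMSO and 100% = reference agonist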
SRC1 TRFRET art = TR-FRET artefact, counter-screen to PPARgamma/SRC-1 agonist assay. TR-FRET detection artefact counter-screen, emission ratio; hits give high values. TR-FRET ratio at 8 µM. 99,000 tested, 0.34% active; in the data active = TR-FRET ratio above about 2300
PPARg SRC2 ag = confirmation of agonists of SRC-2 recruitment by human PPARgamma; activation, % at 8 µM; shares compounds with PPARg SRC-3 ag; 790 tested, 52% active; biochemical SRC-2 recruitment by PPARgamma; AID 1297;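 also: 0% = vehicle alone and 100% = reference agonist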
PPARg SRC1 ag = confirmation of agonists of SRC-1 recruitment by human PPARgamma; shares compounds with PPARg SRC-3 ag; PPARgamma–SRC-1 coactivator recruitment biochemical assay; activation, % at 8 µM; 790 tested, 43% active; in the data active = activation above about 20%;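 also: 0% = vehicle wells and 100% = reference agonist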
PPARg SRC3 conf = human PPARgamma SRC-3 recruitment agonism, confirmation | shares compounds with PPARg SRC-3 ag | AID 1301 | activation, % at 8 µM | biochemical PPARgamma-SRC-3 coactivator recruitment, agonist mode | 790 tested, 29% active; in the data active = activation above about 24%;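 also: 0% = vehicle wells and 100% = reference agonist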
* hit, by the source's call; . = not tested or not shown. An excerpt weighted towards active compounds, which were near 0.9% of everything screened. Rule as the data show it, unless noted: active = activation above about 22%; inactive = the rest.

SMILES	PPARg SRC2 recr	TR-FRET SRC-2 ct	SRC3 TRFRET art	PPARg SRC1 recr	PPARg SRC-3 ag	SRC1 TRFRET art	PPARg SRC2 ag	PPARg SRC1 ag	PPARg SRC3 conf
CCOc1ccc(C2C(C#N)=C(N)SC(N)=C2C#N)c(OCC)c1	4.4	1849	.	26.7*	17.4	.	6.6	4.3	4.1
Nc1oc2ccccc2c(=O)c1C=O	-1.9	1409	1370	-7.0	2.0	1608	.	.	.
COc1ccc(OCC(=O)Nc2cccc(NC(=O)COc3ccc(OC)cc3)n2)cc1	14.9	1570	.	9.3	9.7	.	.	.	.
C#CCNC(=O)C1=C[C@H](C2CCCCC2)C[C@H](OCc2ccc(CO)cc2)O1	14.8	1615	1716	24.4*	2.4	1703	1.0	1.1	1.2
COc1ccc(-c2nsc(C(=O)N(c3ccc(F)cc3)C(C(=O)NC3CCCC3)c3ccc(OC)cc3)c2N)cc1 (configuration not stated)	2.7	1647	1904	-0.7	0.5	1862	.	.	.
COc1ccccc1NS(=O)(=O)c1cccc(NC(=O)c2sc3ccccc3c2Cl)c1	16.7	2161*	2458*	22.5*	8.5	2434*	12.9	10.1	4.1
COCCCNC(=S)Nc1cccc(S(=O)(=O)NC2=NCCC2)c1	-2.3	1619	1582	11.7	0.9	1689	.	.	.
Nc1ccc(O)c2c1C(=O)c1ccccc1C2=O	31.5*	2073*	2307*	24.3*	21.4	2546*	17.4	11.0	9.6
CNc1ncnc2sc(-c3ccccc3)cc12	-4.7	1590	1461	-1.9	-0.3	2133	.	.	.
Cc1[nH]n(-c2ccccc2)c(=O)c1/C=N/N1C(=O)c2ccc3c4c(ccc(c24)C1=O)CC3	0.8	1619	1600	1.1	1.1	1884	.	.	.
COc1ccc2oc(C(=O)OCC(=O)NCCN3C(=O)CSC3=O)c(C)c2c1	4.9	1768	1589	3.2	1.1	1813	.	.	.
CCn1c(=O)cc(SCC(=O)N2CCOCC2)c2ccccc21	54.7*	2862*	.	45.3*	81.8*	.	34.5*	22.0*	22.3
COCCCN1C(=O)C(O)=C(C(=O)c2ccco2)C1c1ccc(Br)cc1 (configuration not stated)	21.6	1860	.	13.7	21.6	.	.	.	.
COc1cccc(C2C(C(=O)c3cc4ccccc4o3)=C(O)C(=O)N2c2cc(C)on2)c1OC (configuration not stated)	45.0*	2593*	.	50.5*	68.9*	.	35.9*	27.8*	25.4*
Cc1nc2ncccn2c1-c1csc(Nc2ccccc2)n1	4.8	1514	1596	1.7	1.6	1937	.	.	.
CCN(CC)CCN1C(=O)C(O)=C(C(=O)c2cc3ccccc3o2)C1c1cccnc1 (configuration not stated)	39.5*	2274*	.	33.0*	52.2*	.	11.3	7.7	8.2
Cc1ccc2nsnc2c1NS(=O)(=O)c1c(C)ccc2nsnc12	-3.2	1392	.	4.0	12.4	.	.	.	.
Cc1cc(C)cc(-n2c(C)nc3cc(C(=O)O)ccc32)c1	3.5	1595	1700	10.3	3.6	1730	.	.	.
CC(=O)c1ccc(N2CCN(C(=O)c3ccc(Cn4c(=S)[nH]c5ccc(N6CCOCC6)cc5c4=O)cc3)CC2)cc1	36.7*	3627*	3877*	39.6*	34.7*	4282*	19.3	14.8	12.2
COC(=O)CNc1n[nH]c(=S)[nH]c1=O	120.7*	4234*	.	99.8*	156.0*	.	118.7*	86.2*	82.2*
Cc1nn(-c2ccc(F)cc2)c(N)c1C1(O)C(=O)Nc2ccccc21 (configuration not stated)	-4.3	1802	1400	0.7	8.8	1707	.	.	.
O=c1oc(-c2ccco2)nc2c1cnn2-c1ccccc1	14.3	1579	.	20.4*	3.1	.	6.9	15.6	22.9
C(=N\C(/N=C/c1ccco1)c1ccco1)/c1ccco1	15.0	1592	1658	0.8	-1.2	1958	.	.	.
O=C1NN(c2ccccc2)C(=O)/C1=C/c1ccc(Sc2cccc3ccccc23)o1	38.9*	2448*	2511*	29.8*	17.7	2739*	25.4*	18.5	19.1
O=C(Cc1ccccc1)Nn1c(O)c(/C=C2\C=Nc3ccccc32)sc1=S	23.9*	1652	1630	14.2	13.6	2099	6.9	6.6	7.6
SMILES	PPARg SRC2 recr	TR-FRET SRC-2 ct	SRC3 TRFRET art	PPARg SRC1 recr	PPARg SRC-3 ag	SRC1 TRFRET art	PPARg SRC2 ag	PPARg SRC1 ag	PPARg SRC3 conf
O=C(CSc1ncnc2c1oc1ccccc12)Nc1ccccc1F	12.7	1545	.	33.1*	26.9*	.	36.7*	28.9*	23.5
CC(=O)CSc1nc(-c2cccs2)c(C#N)c(=O)[nH]1	25.8*	2150*	2268*	16.0	17.3	2767*	31.2*	19.9*	19.8
O=C(CSc1ncnc2c1oc1ccccc12)Nc1ccccc1C(F)(F)F	7.3	1704	1851	11.3	12.1	2040	.	.	.
O=C(Cc1ccccc1Cl)N1CCN(c2ncccn2)CC1	2.7	1571	1378	8.1	-0.2	1512	.	.	.
NS(=O)(=O)c1ccc(CNC(=O)c2cc(-c3ccccn3)nc3ccc(Cl)cc23)cc1	64.1*	2879*	3729*	62.7*	54.3*	3155*	33.2*	27.0*	18.4
Nc1ccc(-c2ccc(C(=O)O)s2)cn1	0.4	1623	1335	1.7	1.8	1925	.	.	.
COC(=O)c1sc(-c2ccccc2)cc1NC(=O)C1CC1	30.2*	2243*	2499*	32.6*	21.0	2544*	32.0*	21.1*	17.6
COC(=O)c1cc(Cl)c(NC(=O)c2ccc(C(C)(C)C)cc2)cc1OC	8.2	1607	.	4.8	19.7	.	.	.	.
COCCCNc1nnc(Cc2ccccc2)c2ccccc12	3.1	1694	1742	6.3	2.4	1985	.	.	.
Cc1ccccc1C(=O)Nc1nnc(-c2ccco2)s1	16.4	2099*	1974	24.2*	10.9	2497*	42.4*	36.5*	26.4*
CN(C)S(=O)(=O)c1ccc(C(=O)Nc2nc(-c3cccs3)cs2)cc1	-2.7	1736	.	-5.0	-1.1	.	.	.	.
CC(Sc1cnc2ccccc2n1)C(=O)O (configuration not stated)	26.0*	1899	.	11.5	21.0	.	6.1	-1.3	5.8
O=C(NC(Cc1ccccc1)C(=O)O)/C(=C/c1ccco1)NC(=O)c1cccc(Br)c1 (configuration not stated)	-4.1	1560	1556	4.9	1.9	1518	.	.	.

Source: PubChem BioAssay (The Scripps Research Institute Molecular Screening Center)
